Inconclusive results are not listed. Active and inactive are the calls of the source. Calls follow the shape of the dose curve; as a rule, active = well fitted inhibition curve with a large enough effect; inconclusive = small, poorly fitted or top-dose-only effect; inactive = no such curve, though single readings can be large or run the other way.
Assay: qHTS for Inhibitors of the Aldehyde Dehydrogenase Family (ALDH1A2, ALDH1A3, ALDH2, ALDH3A1) (AID 2061307); also: nearly all actives have a fitted effect of over 50% in size; as to Potency: test system not described further here
Potency is read from the fitted curve at half-maximal effect.

Structure (SMILES)	Potency
COc1ccc(-c2cc(C(=O)Nc3ccc(C(N)=O)cc3F)sc2C)cc1	inactive
Cn1ccc(=Nc2ccc(NC(=O)c3ccc(N=c4ccn(C)c5ccc([N+](=O)[O-])cc45)cc3[N+](=O)[O-])cc2)cc1	5.65 µM (active)
COc1ccc(-n2ncc3c2CCCC3NC(=O)c2cc(NC(C)=O)ccn2)cc1 (centres undefined)	inactive
O=C(Cc1ccc(-c2csc(Nc3ccc(F)cc3)n2)s1)N1CCOCC1	7.12 µM (active)
CN1c2cc(C(=O)Nc3ccc(N4CCOCC4)cc3)ccc2C(=O)N2CCCCC21 (centres undefined)	inactive
N#Cc1ccsc1NC(=O)c1ccn(-c2ccccc2F)n1	1 µM (active)
COc1ccc(-n2c(C)c(C(=O)O)c3cc(O)ccc32)cc1	inactive
CNc1nc2c(s1)C(c1ccccc1Cl)CC(=O)N2 (centres undefined)	11.3 µM (active)
COc1ccc(OC)c(-n2c3c(cc(-c4nnn(-c5ccc(Cl)cc5)n4)c2=O)C(=O)CC(C)(C)C3)c1	5.04 µM (active)

Reference: PubChem BioAssay (NCATS)
